Data on 17 compounds can be found in PubChem BioAssay (NCATS).

In assay [1] the target is Cytochrome P450 1A2 (Homo sapiens) (UniProt P05177). Nature of the assay: p450-cyp1a2 (AID 410; calls by dose curve; note: potency is the fitted concentration of half-maximal effect). The method, boiled down: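 O-Demethylation of luciferin 6' methyl ether by human CYP1A2 is monitored as luciferase luminescence. Substrate sits at Km (100uM); enzyme is 20nM. Values are scaled to 57 uM furafylline as maximal inhibition.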
Chain of Cytochrome P450 1A2 (Homo sapiens) (P05177 whole entry, looked up): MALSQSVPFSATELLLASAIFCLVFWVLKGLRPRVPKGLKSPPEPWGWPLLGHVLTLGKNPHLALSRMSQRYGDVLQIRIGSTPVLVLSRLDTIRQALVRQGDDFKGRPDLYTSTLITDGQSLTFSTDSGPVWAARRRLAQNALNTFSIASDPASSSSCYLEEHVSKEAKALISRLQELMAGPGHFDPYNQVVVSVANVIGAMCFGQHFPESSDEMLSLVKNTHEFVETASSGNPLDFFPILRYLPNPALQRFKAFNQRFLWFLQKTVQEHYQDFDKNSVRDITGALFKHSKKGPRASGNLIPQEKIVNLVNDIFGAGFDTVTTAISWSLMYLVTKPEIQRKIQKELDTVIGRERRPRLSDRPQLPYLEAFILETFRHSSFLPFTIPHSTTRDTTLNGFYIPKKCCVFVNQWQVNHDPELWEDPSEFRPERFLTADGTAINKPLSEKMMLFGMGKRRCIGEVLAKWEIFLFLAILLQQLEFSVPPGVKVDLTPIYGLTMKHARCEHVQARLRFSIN
The target in assay [2] is Glucocorticoid receptor (Homo sapiens) (UniProt P04150). Nature of the assay: GR-EFC Redistribution (AID 451; calls by dose curve; note: potency is the fitted concentration of half-maximal effect). The settings on record: CHO-K1 GR-EFC translocation, beta-gal luminescence, 2 h. In outline:
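CHO-K1 cells expressing nuclear EA and GR-ED fragments of b-gal; compounds titrated up to 46 uM final, 2 h at 37 C. GR nuclear translocation read as complemented b-gal luminescence after 1 h RT detection.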

The target in assay [3] is Mitogen-activated protein kinase 10 (Mus musculus) (UniProt Q61831). Nature of the assay: JNK3 AlphaScreen Assay (AID 530; active = well fitted curve in either direction with a large enough effect, not every such curve was filed as active;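 note: kinase came from lysate of stimulated human HepG2 cells; signal reports phosphorylation of biotinylated GST-cJun 1-79 at Ser73 with 10 µM ATP; series mostly up to about 57 µM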). In outline: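 Activity was read by AlphaScreen after JNK3-containing HepG2 lysate (cytokine pre-activated) phosphorylated biotinylated GST-cJun with 10 uM ATP at room temperature. Phospho-Ser73 cJun antibody with Protein-A acceptor beads provided detection.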

Assay [4] concerns the target 3',5'-cyclic-AMP phosphodiesterase 4B (Homo sapiens) (UniProt Q07343). Put plainly: qHTS Assay for Inhibitors of PDE-IV (AID 607; active = well fitted activation curve with a large enough effect in the main read-out, with a control signal flat, not every such curve was filed as active). The method, boiled down:
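HEK293 ACTOne cells with CNG channel (1000/well), endogenous PDE4; membrane potential dye, compounds up to 22.9 uM final. Fluorescence Ex 535/Em 590; RO 20-1724 (100 uM final) as reference.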

Assay [5] concerns the target Cytochrome P450 2D6 (Homo sapiens) (UniProt P10635). Put plainly: qHTS Assay for Inhibitors and Substrates of Cytochrome P450 2D6 (AID 891). Note: nearly all actives have a fitted effect of over 60% in size. Note: potency is the fitted concentration of half-maximal effect. The method, boiled down:
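Luminescent read-out of luciferin formed by 5 nM human CYP2D6 demethylating 30 uM Luciferin-ME EGE (Km level) over 60 min at room temperature after NADPH regeneration addition. Data normalized to full inhibition by 1.43 uM quinidine.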

For assay [6], the target named is Cytochrome P450 2C19 (Homo sapiens) (UniProt P33261). Put plainly: qHTS Assay for Inhibitors and Substrates of Cytochrome P450 2C19 (AID 899). Note: nearly all actives have a fitted effect of over 60% in size. Note: potency is the fitted concentration of half-maximal effect. The method, boiled down: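 Luminescent read-out of luciferin formed from Luciferin-H EGE (10uM, equal to KM). Enzyme 5nM in 50mM KPO4; compound added, 10 min at 37C, then NADPH regenerating system for 60 min at 37C. Full inhibition defined by 57uM ketoconazole.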
Chain of Cytochrome P450 2C19 (Homo sapiens) (P33261 whole entry, looked up): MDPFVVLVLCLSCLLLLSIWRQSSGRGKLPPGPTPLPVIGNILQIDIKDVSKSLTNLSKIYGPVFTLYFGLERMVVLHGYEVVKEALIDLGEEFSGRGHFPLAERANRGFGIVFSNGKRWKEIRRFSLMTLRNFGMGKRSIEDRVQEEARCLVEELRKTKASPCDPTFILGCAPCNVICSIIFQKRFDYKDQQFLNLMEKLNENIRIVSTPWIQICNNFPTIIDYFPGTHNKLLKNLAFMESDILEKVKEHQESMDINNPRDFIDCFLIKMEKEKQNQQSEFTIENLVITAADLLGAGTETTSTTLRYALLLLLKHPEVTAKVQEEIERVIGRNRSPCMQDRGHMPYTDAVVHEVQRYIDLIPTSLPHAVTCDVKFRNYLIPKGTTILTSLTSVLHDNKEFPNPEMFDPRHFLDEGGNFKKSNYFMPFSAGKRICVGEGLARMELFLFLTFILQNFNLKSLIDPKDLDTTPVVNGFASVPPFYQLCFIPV

The target in assay [7] is Glucocorticoid receptor (Homo sapiens) (UniProt P04150). Put plainly: GR-GFP Redistribution (AID 450;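 active = compounds whose dose series gives a full or clear partial fitted curve of increased nuclear translocation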; note: potency is the fitted concentration of half-maximal effect).
Chain of Glucocorticoid receptor (Homo sapiens) (P04150 whole entry, looked up, the tested form may be a part): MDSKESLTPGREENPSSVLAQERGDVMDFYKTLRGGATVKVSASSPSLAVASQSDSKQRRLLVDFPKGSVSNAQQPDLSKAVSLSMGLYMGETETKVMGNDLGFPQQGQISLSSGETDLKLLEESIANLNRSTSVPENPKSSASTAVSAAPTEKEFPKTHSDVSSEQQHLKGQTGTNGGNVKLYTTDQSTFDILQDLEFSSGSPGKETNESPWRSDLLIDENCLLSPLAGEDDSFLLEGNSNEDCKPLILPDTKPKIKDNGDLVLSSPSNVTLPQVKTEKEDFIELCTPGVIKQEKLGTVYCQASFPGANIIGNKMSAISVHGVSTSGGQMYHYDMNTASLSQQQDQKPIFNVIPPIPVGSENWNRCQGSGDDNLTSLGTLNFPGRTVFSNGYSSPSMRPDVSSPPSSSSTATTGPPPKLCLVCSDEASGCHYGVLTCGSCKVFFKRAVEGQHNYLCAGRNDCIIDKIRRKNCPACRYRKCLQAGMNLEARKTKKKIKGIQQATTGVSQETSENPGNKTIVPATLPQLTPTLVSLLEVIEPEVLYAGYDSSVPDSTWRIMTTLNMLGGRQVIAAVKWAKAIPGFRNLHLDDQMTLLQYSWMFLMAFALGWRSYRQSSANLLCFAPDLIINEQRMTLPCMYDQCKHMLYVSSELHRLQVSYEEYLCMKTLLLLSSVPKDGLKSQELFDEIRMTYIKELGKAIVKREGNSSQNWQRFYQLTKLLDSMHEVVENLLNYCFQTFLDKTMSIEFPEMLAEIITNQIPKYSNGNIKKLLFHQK
The target of assay [8] is Cytochrome P450 2C9 (Homo sapiens) (UniProt P11712). Put plainly: qHTS Assay for Inhibitors and Substrates of Cytochrome P450 2C9 (AID 883). Note: nearly all actives have a fitted effect of over 60% in size. In outline: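 10nM CYP2C9 + 100uM Luciferin-H (=KM), 25mM KPO4; cpd 10 min 37C; NADPH regen, 60 min 37C; stop/detect with P450 Glo-Buffer 20 min; luminescence. Norm. to 57uM sulphaphenazole as full inhibition.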
Chain of Cytochrome P450 2C9 (Homo sapiens) (P11712 whole entry, looked up): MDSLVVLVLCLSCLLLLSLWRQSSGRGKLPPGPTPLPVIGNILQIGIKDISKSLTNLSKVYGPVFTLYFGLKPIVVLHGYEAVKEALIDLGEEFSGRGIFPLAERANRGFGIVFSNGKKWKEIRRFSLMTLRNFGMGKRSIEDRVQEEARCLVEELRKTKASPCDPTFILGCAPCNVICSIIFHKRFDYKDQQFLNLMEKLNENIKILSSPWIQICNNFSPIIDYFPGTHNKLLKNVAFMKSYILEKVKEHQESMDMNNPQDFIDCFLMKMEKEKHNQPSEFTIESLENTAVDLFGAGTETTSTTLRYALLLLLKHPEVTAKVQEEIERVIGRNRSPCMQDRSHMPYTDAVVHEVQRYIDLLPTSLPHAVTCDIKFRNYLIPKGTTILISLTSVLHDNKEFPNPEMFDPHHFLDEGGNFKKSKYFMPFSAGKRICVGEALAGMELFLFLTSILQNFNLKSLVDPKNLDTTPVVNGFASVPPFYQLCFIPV

SMILES strings stand for the structures. Unmarked numbers belong to inactive results. Results filed as inconclusive are left out. The source made the active and inactive calls. Unless noted, calls come from the whole dose curve; as a rule, active = well fitted inhibition curve with a large enough effect; inconclusive = small, poorly fitted or top-dose-only effect; inactive = no such curve, though single readings can be large or run the other way.

Chain of 3',5'-cyclic-AMP phosphodiesterase 4B (Homo sapiens) (Q07343 whole entry, looked up): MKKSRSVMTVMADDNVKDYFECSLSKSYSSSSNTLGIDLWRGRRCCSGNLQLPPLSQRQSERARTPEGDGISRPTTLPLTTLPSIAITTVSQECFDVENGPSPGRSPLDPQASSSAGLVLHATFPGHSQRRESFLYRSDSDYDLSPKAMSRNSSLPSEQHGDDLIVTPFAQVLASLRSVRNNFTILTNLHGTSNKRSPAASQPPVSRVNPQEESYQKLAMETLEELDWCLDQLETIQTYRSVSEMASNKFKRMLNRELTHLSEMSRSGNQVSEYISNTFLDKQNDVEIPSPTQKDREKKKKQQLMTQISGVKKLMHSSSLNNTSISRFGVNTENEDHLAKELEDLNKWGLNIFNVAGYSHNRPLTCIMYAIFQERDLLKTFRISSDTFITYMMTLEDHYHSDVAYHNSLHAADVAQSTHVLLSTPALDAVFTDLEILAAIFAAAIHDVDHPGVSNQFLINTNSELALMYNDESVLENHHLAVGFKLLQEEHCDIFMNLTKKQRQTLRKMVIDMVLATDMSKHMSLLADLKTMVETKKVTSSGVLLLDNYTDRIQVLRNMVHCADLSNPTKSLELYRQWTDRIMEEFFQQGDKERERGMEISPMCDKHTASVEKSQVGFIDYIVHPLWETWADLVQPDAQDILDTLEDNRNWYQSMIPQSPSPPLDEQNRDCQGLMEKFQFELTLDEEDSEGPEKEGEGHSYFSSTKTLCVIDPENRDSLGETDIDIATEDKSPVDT
Chain of Cytochrome P450 2D6 (Homo sapiens) (P10635 whole entry, looked up): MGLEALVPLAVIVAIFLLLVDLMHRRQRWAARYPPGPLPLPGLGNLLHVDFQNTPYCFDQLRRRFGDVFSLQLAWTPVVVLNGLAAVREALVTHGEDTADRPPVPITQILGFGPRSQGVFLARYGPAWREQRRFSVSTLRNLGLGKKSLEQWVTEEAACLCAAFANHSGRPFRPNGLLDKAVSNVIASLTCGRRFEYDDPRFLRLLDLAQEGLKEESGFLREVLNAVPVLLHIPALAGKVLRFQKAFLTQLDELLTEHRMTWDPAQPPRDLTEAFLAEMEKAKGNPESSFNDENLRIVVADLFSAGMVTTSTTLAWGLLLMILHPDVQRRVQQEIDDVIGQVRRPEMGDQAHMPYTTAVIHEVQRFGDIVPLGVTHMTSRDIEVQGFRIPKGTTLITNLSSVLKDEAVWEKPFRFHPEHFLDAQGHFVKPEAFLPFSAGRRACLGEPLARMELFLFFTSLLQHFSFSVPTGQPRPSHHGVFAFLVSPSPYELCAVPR

Regarding `CC(C)C[C@@H](CC(=O)N[C@@H](CCCN)CC(=O)N[C@@H]1CCNC[C@H]1C(=O)N[C@H](CC(=O)N[C@@H](CCC(=O)O)CC(=O)O)Cc1c[nH]c2ccccc12)NC(=O)[C@@H]1CCCC[C@H]1N`, the Potency result in assay [1], in assay [3], in assay [4], in assay [5] and in assay [6] was “inactive” in each case. Besides, in assay [2], the Potency is > 46 µM.

`CC1(C)[C@@H](O)CC[C@@]2(C)[C@H]1CC[C@]1(C)[C@H]2C(=O)C=C2[C@@H]3C[C@@](C)(C(=O)O)CC[C@]3(C)CC[C@@]21C`: the Potency result in assay [1], in assay [3], in assay [4], in assay [8], in assay [5] and in assay [6] was “inactive” in each case. Moreover, the Potency in assay [7] is > 46 µM.

On to `C[C@H](O)[C@H](O)[C@@H](O)c1cnc2nc(N)[nH]c(=O)c2n1`, for which the Potency entry in assay [1], in assay [3], in assay [4], in assay [8], in assay [5] and in assay [6] was “inactive” in each case. In assay [7], the Potency is > 46 µM.

For the compound `CC(C)C[C@@H](CC(=O)N[C@@H](CCC(=O)O)CC(=O)O)NC(=O)[C@@H]1CNCC[C@H]1NC(=O)C[C@H](CCCN)NC(=O)C[C@H](Cc1c[nH]c2ccccc12)NC(=O)[C@@H]1CNCC[C@H]1N`, the Potency entry in assay [1], in assay [3], in assay [4], in assay [8], in assay [5] and in assay [6] was “inactive” in each case. Also, in assay [2], the Potency is > 46 µM.

Consider `NCCC[C@@H](CC(=O)N[C@@H]1CCNC[C@H]1C(=O)N[C@H](CC(=O)N[C@@H](CCC(=O)O)CC(=O)O)Cc1c[nH]c2ccccc12)NC(=O)C[C@H](Cc1c[nH]c2ccccc12)NC(=O)[C@@H]1CCCC[C@H]1N`, for which the Potency entry in assay [1], in assay [3], in assay [4], in assay [8], in assay [5] and in assay [6] was “inactive” in each case. Besides, in assay [2], the Potency is > 46 µM.

As to `CC(C)[C@@H](CC(=O)N[C@@H]1CCNC[C@H]1C(=O)N[C@H](CC(=O)N[C@@H](CCC(=O)O)CC(=O)O)Cc1c[nH]c2ccccc12)NC(=O)C[C@H](Cc1c[nH]c2ccccc12)NC(=O)[C@@H]1CNCC[C@H]1N`, the Potency entry in assay [1], in assay [4], in assay [8], in assay [5] and in assay [6] was “inactive” in each case. Further, the Potency in assay [2] was > 46 µM.

In the case of `COC(=O)[C@@]1(Cc2ccc(F)cc2)[C@H]2c3cc(C(=O)N(C)C)n(Cc4cc(F)c(F)c(F)c4)c3C[C@H]2CN1C(=O)c1ccccc1`, the Potency entry in assay [1], in assay [3] and in assay [4] was “inactive” each time.

With `CCC/C=C(\CCC)C(NC(=O)Oc1ccc(F)cc1)c1ccc(C(=O)OC)cc1` (centres undefined), the Potency result in assay [1] and in assay [3] was “inactive” throughout.

Take `NCCC[C@@H](CC(=O)N[C@@H]1CCCC[C@H]1C(=O)N[C@H](CC(=O)N[C@@H](CCC(=O)O)CC(=O)O)Cc1c[nH]c2ccccc12)NC(=O)C[C@H](Cc1c[nH]c2ccccc12)NC(=O)[C@@H]1CNCC[C@H]1N`: the Potency entry in assay [1], in assay [3], in assay [8], in assay [5] and in assay [6] was “inactive” each time. Besides, in assay [2], the Potency was > 46 µM.

Consider `NCCC[C@@H](CC(=O)N[C@@H]1CCCC[C@H]1C(=O)N[C@H](CC(=O)N[C@@H](CCC(=O)O)CC(=O)O)Cc1ccccc1)NC(=O)C[C@H](CO)NC(=O)[C@@H]1CNCC[C@H]1N`, for which the Potency result in assay [1], in assay [3] and in assay [5] was “inactive” each time. For the same compound, the Potency in assay [2] was > 46 µM.

`NCCC[C@@H](CC(=O)N[C@@H]1CCNC[C@H]1C(=O)N[C@H](CC(=O)N[C@@H](CCC(=O)O)CC(=O)O)Cc1c[nH]c2ccccc12)NC(=O)C[C@H](Cc1ccccc1)NC(=O)[C@@H]1CNCC[C@H]1N`: the Potency in assay [1] is 31.6 µM (active); in assay [2], > 46 µM. The Potency entry in assay [4], in assay [8], in assay [5] and in assay [6] was “inactive” each time.

As to `CC(C)[C@@H](CC(=O)N[C@@H]1CCNC[C@H]1C(=O)N[C@H](CC(=O)N[C@@H](CCC(=O)O)CC(=O)O)Cc1ccccc1)NC(=O)C[C@H](CO)NC(=O)[C@@H]1CNCC[C@H]1N`, the Potency result in assay [1], in assay [4] and in assay [5] was “inactive” throughout. Also, in assay [2], the Potency is > 46 µM.

As to `COc1cc(/C=C\C(=O)CC(=O)/C=C\c2ccc(O)c(OC)c2)ccc1O`, the Potency is 15.8 µM (active) in assay [1], > 46 µM in assay [2], 15.8 µM (active) in assay [5] and 2.51 µM (active) in assay [6]. For the same compound, the Potency entry in assay [3] is “inactive”.

`CC(C)C[C@@H](CC(=O)N[C@@H](CCC(=O)O)CC(=O)O)NC(=O)[C@@H]1CCCC[C@H]1NC(=O)C[C@H](CCCN)NC(=O)C[C@H](CO)NC(=O)[C@@H]1CNCC[C@H]1N`: the Potency entry in assay [1], in assay [3], in assay [4], in assay [5] and in assay [6] was “inactive” in each case. The Potency in assay [2] is > 46 µM.

For the compound `NCCC[C@@H](CC(=O)N[C@@H]1CCCC[C@H]1C(=O)N[C@H](CC(=O)N[C@@H](CCC(=O)O)CC(=O)O)Cc1c[nH]c2ccccc12)NC(=O)C[C@H](Cc1c[nH]c2ccccc12)NC(=O)[C@@H]1CCCC[C@H]1N`, the Potency result in assay [1], in assay [4], in assay [5] and in assay [6] was “inactive” each time. Further, the Potency in assay [2] was > 46 µM.

As for `Clc1ccc(CO[C@@H](Cn2ccnc2)c2ccc(Cl)cc2Cl)cc1`, the Potency in assay [1] is 0.1 µM (active); in assay [2] it was > 20.6 µM; in assay [5], 0.199 µM (active).

Consider `CC(C)C[C@@H](CC(=O)N[C@@H](CCCN)CC(=O)N[C@@H]1CCCC[C@H]1C(=O)N[C@H](CC(=O)N[C@@H](CCC(=O)O)CC(=O)O)Cc1ccccc1)NC(=O)[C@@H]1CNCC[C@H]1N`, for which the Potency is 25.1 µM (active) in assay [1] and > 46 µM in assay [2]. Also, the Potency entry in assay [8], in assay [5] and in assay [6] was “inactive” in each case.
